Test [1] concerns the target T1, Inhibitor of nuclear factor kappa-B kinase subunit epsilon (Homo sapiens) (UniProt Q14164).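 Further: reported values are averaged percent inhibition figures against human IKKε.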
T1 sequence (whole entry): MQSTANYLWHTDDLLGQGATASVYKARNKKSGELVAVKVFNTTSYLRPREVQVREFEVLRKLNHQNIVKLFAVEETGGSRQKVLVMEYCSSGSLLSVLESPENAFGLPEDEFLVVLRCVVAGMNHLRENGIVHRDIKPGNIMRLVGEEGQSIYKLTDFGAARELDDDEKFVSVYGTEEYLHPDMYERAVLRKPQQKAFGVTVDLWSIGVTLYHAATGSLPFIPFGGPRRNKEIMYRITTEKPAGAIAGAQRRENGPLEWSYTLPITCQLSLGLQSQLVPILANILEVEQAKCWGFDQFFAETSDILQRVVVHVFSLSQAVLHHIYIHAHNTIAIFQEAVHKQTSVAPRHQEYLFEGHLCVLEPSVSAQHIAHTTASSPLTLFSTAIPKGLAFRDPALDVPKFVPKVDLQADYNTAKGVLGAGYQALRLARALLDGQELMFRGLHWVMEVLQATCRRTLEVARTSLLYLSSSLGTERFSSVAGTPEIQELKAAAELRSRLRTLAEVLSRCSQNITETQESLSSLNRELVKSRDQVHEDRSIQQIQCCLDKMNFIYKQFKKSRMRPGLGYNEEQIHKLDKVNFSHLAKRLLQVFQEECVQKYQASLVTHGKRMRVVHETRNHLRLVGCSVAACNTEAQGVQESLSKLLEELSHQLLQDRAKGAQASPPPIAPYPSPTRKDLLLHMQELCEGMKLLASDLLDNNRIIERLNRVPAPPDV
Particulars: at 1 µM.

Test [2] has as its target T2, Serine/threonine-protein kinase Nek1 (Homo sapiens) (UniProt Q96PY6).
T2 sequence (whole entry): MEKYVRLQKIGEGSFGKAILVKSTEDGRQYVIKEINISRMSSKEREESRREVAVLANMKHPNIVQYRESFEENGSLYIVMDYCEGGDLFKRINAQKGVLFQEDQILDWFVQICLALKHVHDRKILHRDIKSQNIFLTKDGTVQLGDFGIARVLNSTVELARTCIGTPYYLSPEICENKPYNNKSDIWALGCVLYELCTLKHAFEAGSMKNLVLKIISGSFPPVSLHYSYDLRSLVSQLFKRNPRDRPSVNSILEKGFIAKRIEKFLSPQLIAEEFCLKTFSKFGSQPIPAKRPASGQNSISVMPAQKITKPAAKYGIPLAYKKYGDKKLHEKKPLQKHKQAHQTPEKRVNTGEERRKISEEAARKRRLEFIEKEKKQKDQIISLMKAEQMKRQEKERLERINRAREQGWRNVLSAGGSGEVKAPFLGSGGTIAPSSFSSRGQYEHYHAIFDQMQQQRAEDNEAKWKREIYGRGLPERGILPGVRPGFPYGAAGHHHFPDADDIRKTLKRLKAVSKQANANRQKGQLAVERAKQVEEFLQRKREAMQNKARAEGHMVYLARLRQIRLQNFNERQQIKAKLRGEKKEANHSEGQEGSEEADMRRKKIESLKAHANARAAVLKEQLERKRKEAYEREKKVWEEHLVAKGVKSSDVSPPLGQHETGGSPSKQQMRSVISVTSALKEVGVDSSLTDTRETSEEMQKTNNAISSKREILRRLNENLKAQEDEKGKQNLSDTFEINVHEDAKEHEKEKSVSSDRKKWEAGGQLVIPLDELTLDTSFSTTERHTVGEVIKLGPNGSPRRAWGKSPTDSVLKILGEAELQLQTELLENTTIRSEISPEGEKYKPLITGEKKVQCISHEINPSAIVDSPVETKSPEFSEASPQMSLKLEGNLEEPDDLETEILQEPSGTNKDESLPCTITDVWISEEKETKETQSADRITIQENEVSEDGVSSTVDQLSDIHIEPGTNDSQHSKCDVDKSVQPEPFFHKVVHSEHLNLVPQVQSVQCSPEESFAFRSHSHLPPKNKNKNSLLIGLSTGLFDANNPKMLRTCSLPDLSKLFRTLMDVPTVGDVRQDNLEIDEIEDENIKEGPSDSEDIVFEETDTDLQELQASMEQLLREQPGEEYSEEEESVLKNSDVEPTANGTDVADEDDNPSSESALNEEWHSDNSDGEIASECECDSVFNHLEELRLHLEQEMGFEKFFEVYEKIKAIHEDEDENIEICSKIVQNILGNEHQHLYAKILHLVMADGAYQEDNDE
Particulars: at 0.1 µM.

In test [3] the target is T2, Serine/threonine-protein kinase Nek1 (Homo sapiens). The note with it: at 1 µM.
Test [4] has as its target T3, Serine/threonine-protein kinase Nek2 (Homo sapiens) (UniProt P51955).
T3 sequence (whole entry): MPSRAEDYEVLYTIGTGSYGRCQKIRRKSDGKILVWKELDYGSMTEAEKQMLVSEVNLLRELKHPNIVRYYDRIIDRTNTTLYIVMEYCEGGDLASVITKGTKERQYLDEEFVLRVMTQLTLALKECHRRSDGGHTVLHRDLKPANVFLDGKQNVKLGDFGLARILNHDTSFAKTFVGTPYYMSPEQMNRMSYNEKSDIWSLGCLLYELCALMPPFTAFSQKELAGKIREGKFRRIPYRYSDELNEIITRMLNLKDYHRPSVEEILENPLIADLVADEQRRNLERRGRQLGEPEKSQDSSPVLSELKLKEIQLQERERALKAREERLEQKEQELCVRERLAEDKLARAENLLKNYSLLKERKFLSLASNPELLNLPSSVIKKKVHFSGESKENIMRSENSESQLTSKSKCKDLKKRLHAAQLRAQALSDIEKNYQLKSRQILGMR
Particulars: at 0.1 µM.

Test [5] deals with T3, Serine/threonine-protein kinase Nek2 (Homo sapiens). Particulars: at 1 µM.
Test [6] addresses Serine/threonine-protein kinase Nek6 (Homo sapiens) (UniProt Q9HC98). The note with it: at 0.1 µM.
For test [7] the target is unchanged. The note with it: at 1 µM.
The target of test [8] is Serine/threonine-protein kinase Nek7 (Homo sapiens) (UniProt Q8TDX7). The note with it: at 0.1 µM.
Test [9] has the same target. The note with it: at 1 µM.
The target in test [10] is T4, Serine/threonine-protein kinase Nek9 (Homo sapiens) (UniProt Q8TD19).
T4 sequence (whole entry): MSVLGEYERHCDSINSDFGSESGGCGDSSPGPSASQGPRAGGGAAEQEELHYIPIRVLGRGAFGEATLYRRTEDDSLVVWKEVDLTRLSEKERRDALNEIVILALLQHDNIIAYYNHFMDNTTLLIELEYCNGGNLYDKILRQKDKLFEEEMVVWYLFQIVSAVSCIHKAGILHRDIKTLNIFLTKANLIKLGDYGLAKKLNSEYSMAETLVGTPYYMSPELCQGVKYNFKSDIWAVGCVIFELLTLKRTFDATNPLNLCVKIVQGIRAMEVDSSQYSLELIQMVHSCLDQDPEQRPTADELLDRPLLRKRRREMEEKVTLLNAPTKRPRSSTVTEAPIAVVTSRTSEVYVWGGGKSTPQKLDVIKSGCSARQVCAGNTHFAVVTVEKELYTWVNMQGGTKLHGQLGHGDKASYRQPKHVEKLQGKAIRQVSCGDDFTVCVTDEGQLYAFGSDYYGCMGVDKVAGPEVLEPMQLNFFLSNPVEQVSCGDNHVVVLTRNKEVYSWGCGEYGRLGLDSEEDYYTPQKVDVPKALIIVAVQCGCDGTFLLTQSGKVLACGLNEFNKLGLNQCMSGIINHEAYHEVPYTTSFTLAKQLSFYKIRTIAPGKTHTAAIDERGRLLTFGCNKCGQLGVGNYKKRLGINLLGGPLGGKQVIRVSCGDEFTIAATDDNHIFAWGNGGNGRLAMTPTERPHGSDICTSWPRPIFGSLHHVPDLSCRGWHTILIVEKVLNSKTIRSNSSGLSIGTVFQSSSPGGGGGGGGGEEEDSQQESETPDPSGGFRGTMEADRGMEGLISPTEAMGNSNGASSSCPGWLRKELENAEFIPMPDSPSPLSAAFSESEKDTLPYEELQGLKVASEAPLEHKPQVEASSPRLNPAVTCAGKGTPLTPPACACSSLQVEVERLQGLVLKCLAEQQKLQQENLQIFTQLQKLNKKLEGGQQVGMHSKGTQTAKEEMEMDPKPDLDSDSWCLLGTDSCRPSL
The note with it: at 0.1 µM.

Test [11] concerns the target T4, Serine/threonine-protein kinase Nek9 (Homo sapiens). The note with it: at 1 µM.
Test [12] addresses Serine/threonine-protein kinase PLK1 (Homo sapiens) (UniProt P53350). Particulars: at 0.1 µM.
The target is the same in test [13]. The note with it: at 1 µM.
Test [14] has as its target T5, Dual specificity protein kinase TTK (Homo sapiens) (UniProt P33981).
T5 sequence (whole entry): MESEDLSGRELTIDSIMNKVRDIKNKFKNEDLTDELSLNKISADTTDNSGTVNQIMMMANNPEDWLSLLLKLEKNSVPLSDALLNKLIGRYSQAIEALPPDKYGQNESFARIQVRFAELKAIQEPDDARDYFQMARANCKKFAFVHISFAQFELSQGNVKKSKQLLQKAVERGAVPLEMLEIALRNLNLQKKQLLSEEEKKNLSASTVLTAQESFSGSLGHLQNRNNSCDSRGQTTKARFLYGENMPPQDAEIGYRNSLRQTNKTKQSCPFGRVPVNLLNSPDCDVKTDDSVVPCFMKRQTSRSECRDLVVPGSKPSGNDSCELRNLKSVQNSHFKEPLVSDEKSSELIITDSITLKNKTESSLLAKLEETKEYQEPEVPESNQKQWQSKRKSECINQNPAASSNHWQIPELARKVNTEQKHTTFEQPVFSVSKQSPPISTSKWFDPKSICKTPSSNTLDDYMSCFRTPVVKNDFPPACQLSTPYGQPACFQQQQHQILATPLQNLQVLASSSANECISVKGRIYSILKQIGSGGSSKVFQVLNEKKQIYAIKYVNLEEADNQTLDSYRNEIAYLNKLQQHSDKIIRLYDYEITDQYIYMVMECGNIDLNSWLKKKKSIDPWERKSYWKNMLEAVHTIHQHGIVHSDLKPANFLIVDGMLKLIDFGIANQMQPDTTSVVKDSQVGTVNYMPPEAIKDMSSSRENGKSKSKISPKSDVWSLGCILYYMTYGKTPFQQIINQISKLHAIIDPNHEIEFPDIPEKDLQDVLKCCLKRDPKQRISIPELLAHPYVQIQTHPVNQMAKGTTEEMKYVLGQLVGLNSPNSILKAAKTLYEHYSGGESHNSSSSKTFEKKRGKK
The note with it: at 0.1 µM.

Test [15] has as its system T6, Receptor-type tyrosine-protein kinase FLT3 (Homo sapiens), P36888 [D835Y].
T6 sequence (whole entry): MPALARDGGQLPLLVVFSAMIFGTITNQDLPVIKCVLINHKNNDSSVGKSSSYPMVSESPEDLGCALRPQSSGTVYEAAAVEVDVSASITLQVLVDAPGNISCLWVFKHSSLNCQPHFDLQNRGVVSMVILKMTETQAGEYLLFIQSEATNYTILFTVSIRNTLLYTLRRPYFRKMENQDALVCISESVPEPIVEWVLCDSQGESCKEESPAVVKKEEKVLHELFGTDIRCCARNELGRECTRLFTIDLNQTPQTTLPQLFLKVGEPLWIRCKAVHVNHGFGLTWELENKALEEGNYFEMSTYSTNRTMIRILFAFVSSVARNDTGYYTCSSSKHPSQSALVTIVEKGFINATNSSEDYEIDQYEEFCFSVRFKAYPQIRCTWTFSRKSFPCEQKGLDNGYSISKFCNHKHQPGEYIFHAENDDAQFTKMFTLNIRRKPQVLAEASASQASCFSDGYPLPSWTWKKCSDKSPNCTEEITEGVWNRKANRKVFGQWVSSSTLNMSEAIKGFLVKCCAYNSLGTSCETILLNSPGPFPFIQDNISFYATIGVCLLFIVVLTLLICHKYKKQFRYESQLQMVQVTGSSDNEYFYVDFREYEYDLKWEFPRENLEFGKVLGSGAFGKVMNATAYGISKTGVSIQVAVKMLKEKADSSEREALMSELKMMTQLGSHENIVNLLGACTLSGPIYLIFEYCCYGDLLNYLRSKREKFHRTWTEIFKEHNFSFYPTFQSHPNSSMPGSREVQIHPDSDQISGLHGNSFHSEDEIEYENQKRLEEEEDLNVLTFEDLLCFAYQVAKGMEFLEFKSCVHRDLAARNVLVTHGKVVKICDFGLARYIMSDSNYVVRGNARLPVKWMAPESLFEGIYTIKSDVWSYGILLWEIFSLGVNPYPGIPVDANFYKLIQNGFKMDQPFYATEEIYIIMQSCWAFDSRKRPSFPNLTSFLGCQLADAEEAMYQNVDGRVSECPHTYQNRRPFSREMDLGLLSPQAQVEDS
Particulars: at 1 µM.

Test [16] deals with Vascular endothelial growth factor receptor 3 (Homo sapiens) (UniProt P35916). Particulars: at 0.1 µM.
For test [17] the target is unchanged. The note with it: at 1 µM.
Test [18] addresses Macrophage colony-stimulating factor 1 receptor (Homo sapiens) (UniProt P07333). The note with it: at 0.1 µM.
For test [19] the target is unchanged. Particulars: at 1 µM.
The target of test [20] is Tyrosine-protein kinase Fyn (Homo sapiens) (UniProt P06241). The note with it: at 0.1 µM.
Chain of Tyrosine-protein kinase Fyn (Homo sapiens) (P06241 2-537 limits assumed): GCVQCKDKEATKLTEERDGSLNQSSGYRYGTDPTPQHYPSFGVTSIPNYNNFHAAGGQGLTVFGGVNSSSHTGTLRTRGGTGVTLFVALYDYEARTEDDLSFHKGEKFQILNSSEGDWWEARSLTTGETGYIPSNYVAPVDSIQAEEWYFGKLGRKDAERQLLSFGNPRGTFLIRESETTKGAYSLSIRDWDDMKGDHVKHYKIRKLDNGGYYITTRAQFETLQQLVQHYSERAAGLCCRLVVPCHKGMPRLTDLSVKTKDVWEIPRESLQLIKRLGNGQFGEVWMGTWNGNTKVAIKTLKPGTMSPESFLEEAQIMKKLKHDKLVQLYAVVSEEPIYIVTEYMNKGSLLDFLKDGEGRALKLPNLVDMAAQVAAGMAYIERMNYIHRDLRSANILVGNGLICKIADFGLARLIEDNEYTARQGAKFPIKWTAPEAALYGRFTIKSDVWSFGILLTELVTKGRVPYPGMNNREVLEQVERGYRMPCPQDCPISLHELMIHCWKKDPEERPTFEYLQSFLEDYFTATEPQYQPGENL

Chain of Macrophage colony-stimulating factor 1 receptor (Homo sapiens) (P07333 whole entry): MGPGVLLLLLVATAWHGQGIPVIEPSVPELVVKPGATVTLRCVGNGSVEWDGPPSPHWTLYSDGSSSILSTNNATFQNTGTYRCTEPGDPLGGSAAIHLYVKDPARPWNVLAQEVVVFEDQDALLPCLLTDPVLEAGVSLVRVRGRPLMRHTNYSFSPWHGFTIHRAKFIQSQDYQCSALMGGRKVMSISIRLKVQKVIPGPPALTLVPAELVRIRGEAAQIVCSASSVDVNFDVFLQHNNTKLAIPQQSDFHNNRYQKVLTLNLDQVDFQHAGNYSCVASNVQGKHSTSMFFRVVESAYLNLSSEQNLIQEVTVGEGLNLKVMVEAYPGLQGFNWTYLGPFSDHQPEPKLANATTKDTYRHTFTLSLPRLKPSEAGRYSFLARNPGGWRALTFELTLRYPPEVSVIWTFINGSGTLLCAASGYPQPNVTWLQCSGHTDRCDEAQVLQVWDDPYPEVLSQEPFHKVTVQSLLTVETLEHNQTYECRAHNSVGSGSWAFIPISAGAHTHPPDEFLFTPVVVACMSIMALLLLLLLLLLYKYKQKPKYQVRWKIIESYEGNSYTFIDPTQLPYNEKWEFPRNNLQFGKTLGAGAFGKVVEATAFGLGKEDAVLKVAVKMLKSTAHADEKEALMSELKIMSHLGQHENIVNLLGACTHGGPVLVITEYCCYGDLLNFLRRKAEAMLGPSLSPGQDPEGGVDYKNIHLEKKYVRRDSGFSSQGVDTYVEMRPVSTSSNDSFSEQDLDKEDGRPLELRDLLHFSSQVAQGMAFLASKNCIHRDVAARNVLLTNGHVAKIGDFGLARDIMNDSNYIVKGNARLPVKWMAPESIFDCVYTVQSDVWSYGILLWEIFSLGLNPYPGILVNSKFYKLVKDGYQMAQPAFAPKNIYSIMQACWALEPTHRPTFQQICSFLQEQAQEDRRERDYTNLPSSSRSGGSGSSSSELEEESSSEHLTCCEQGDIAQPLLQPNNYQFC
Chain of Serine/threonine-protein kinase Nek7 (Homo sapiens) (Q8TDX7 whole entry, looked up): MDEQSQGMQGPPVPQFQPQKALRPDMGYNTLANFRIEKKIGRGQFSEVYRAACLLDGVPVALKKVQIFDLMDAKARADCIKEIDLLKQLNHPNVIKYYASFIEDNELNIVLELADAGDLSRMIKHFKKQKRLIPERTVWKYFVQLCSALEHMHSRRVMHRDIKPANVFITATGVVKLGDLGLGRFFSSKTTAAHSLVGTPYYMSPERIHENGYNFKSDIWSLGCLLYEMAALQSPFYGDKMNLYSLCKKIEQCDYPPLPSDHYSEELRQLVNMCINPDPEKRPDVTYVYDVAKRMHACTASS
Chain of Serine/threonine-protein kinase PLK1 (Homo sapiens) (P53350 whole entry): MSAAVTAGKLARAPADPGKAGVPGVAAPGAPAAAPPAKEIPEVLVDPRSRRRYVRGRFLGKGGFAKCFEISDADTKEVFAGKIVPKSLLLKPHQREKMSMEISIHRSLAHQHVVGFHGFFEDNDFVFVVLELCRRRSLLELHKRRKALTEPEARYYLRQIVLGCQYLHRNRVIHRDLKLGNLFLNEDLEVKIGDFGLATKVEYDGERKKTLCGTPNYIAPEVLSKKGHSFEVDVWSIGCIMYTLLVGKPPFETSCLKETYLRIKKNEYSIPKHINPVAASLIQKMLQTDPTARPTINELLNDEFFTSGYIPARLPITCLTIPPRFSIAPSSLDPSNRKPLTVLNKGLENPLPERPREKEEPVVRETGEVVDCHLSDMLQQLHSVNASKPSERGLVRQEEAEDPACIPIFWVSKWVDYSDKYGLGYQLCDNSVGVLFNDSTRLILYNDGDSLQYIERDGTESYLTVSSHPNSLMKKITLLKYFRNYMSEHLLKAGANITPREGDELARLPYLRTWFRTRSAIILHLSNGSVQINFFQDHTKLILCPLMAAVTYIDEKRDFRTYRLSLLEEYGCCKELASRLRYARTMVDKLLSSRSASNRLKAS
Chain of Serine/threonine-protein kinase Nek6 (Homo sapiens) (Q9HC98 whole entry): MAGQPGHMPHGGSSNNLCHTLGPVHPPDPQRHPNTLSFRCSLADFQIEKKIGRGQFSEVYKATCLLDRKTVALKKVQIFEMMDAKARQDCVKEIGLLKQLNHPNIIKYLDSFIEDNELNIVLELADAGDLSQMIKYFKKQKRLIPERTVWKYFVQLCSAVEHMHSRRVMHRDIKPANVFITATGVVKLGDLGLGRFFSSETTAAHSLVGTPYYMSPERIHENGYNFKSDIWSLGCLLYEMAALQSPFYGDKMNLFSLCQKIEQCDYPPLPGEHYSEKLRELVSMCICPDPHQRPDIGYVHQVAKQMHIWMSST
Chain of Vascular endothelial growth factor receptor 3 (Homo sapiens) (P35916 whole entry): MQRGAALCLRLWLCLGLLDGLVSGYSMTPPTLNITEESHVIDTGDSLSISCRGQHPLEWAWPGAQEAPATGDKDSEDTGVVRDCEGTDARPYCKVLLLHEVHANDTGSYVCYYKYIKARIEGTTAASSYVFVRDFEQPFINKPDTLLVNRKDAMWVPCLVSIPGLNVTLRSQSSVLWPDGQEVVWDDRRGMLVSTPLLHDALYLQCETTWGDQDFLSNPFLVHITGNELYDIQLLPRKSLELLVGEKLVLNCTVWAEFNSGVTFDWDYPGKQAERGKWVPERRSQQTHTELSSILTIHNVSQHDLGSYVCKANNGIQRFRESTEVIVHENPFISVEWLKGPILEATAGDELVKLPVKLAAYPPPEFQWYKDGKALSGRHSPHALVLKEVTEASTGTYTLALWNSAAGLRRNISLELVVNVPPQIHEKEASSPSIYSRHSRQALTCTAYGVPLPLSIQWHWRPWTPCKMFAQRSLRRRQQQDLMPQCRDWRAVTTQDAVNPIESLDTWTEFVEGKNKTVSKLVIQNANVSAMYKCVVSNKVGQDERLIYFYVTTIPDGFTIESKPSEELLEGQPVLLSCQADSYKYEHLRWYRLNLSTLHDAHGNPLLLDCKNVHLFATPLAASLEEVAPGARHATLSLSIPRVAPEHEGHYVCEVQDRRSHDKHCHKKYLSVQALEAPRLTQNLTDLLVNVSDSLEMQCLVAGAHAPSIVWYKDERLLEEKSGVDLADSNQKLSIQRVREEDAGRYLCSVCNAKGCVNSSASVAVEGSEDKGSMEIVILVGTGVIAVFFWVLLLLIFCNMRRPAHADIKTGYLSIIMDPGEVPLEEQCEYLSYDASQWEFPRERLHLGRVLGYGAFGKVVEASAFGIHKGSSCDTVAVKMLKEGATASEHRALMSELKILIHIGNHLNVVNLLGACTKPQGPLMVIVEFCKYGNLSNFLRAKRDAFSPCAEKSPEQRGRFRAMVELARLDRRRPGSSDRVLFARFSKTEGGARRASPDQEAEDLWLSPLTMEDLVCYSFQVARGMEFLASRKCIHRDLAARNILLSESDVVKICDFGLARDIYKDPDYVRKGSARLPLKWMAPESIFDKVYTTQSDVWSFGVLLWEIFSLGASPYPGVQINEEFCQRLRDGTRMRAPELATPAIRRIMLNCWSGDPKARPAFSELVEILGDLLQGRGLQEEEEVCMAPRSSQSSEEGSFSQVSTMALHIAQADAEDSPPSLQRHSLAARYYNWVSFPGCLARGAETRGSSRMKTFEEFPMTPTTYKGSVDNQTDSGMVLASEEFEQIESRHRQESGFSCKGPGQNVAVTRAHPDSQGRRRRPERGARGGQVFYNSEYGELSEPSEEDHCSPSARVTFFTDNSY

What is called inhibition is the change of the read-out against control, counted positive when it falls. As for `COC(=O)c1ccc2c(c1)C(=Cc1cc(Br)c(O)c(Br)c1)C(=O)N2`, the inhibition in test [1] stood at 13.9%; in test [2], 2.53%; in [3] it was 2.21%; in [4], 4.16%; in [5], 2.86%; in test [6] it was 0.58%. Moreover, the inhibition in [7] amounted to 2.21%; in test [8], 4.31%; in test [9], 8.9%; in [10], 6.38%; in test [11], 11.3%; in test [12], 5.7%. The inhibition in test [13] stood at 17.4%; in [14], 13.3%; in [15] it was 4.72%; in [16], 1.46%; in test [17] it was 9.65%; in [18] it was 2.87%. For the same molecule, the inhibition amounted to 16.5% in [19] and 5.27% in test [20].

(Values after ChEMBL document CHEMBL1961873, “Compounds: GSK PKIS; Assays: Nanosyn kinase panel” (2012).)
